# ALDH1A1 inh = ALDH1A1 (human) enzyme inhibition; Potency, µM (titrated, usually from 75.3 µM), for the others: at the highest dose activity, negative = inhibition, hits mostly inhibitors; Purified ALDH1A1, NADH fluorescence, propionaldehyde substrate; 7.3% of 220,000 active; AID 1030;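 further: potency means the concentration at half of the fitted maximal effect; plate controls were no enzyme wells and a reference inhibitor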
# IMPase inh = cell-permeable inhibitors of inositol monophosphatase (IMPase). P97697. CHO-M1 cells, IP1 accumulation, HTRF TR-FRET ratio. inhibition (IP1 accumulation), % at 46.1 µM. 120,000 tested, under 10 active; active means well fitted curve in the direction sought with a large enough effect in the signal ratio, not every such curve was filed as active; inconclusive means small, poorly fitted or top-dose-only effect, or a change in a side signal; inactive means no such curve, though single readings can be large or run the other way; the % refers to the signal ratio;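 further: cells stimulated with carbachol in lithium chloride buffer; plate controls were DMSO basal wells for no effect and reference inhibitor wells for full effect; higher means more IMPase inhibition seen as more IP1 and lower FRET ratio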
# Target sequence (P97697 whole entry, looked up): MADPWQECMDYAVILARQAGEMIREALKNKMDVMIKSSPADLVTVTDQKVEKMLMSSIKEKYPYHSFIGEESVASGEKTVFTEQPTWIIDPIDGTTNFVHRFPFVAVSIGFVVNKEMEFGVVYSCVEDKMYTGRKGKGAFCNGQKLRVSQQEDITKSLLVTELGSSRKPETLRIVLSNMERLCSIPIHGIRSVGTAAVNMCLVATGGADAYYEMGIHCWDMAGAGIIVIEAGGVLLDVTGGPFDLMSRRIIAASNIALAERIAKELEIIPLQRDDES
#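 Cellular IMPase inhibition is scored as a rise in cytosolic IP1, detected by competitive TR-FRET between d2-labelled IP1 and a europium anti-IP1 antibody. M1-expressing CHO cells were stimulated with carbachol for 30 min at 37C, with lithium (50 mM LiCl) present in the buffer.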
# HPGD inh = blocks human HPGD enzyme activity | 4.3% of 150,000 active | Potency, µM, without a hit: top-dose activity change, negative = inhibition, hits mostly inhibitors | P15428 | purified HPGD, NADH fluorescence kinetic, PGE2 substrate | AID 894; further: potency means the concentration at half of the fitted maximal effect
# Target sequence (P15428 whole entry, looked up): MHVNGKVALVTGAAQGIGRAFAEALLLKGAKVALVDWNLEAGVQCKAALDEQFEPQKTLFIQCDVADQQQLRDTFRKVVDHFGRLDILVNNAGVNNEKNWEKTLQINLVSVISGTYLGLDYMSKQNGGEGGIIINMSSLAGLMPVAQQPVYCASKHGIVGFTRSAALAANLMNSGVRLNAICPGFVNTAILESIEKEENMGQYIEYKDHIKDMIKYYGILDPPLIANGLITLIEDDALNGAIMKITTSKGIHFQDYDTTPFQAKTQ
#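 20 nM HPGD preincubated 15 min at room temperature with compound in 50 mM Tris-HCl pH 8, 0.01% Tween 20. Started with 1 mM NAD+ and 30 uM prostaglandin E2; NADH fluorescence (360/450 nm) read 5 times over 30-s intervals, last minus first.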
# An asterisk follows results filed as active; ? = inconclusive; / = not tested or not shown; [ ] = remark or other dose. This is a sample that favours compounds with a hit; in the whole collection about 9% have one here. Unless noted, the call rests on the fitted dose curve; in most records, active means well fitted inhibition curve with a large enough effect (not every such curve was filed as active); inconclusive means small, poorly fitted or top-dose-only effect, or another doubt; inactive means no such curve, though single readings can be large or run the other way. Unless noted, on the % scale 0 is the no-effect control and ±100 the full control effect.
SMILES,ALDH1A1 inh,IMPase inh,HPGD inh
O=C(O)c1ccc2c(c1)C(=O)N(Cc1ccccc1)C2=O,-11%,0,14µM*
COC(=O)c1cc(C(=O)c2ccc(Cl)cc2)n2c(=O)/c(=C\N(C)C)sc12,0.25µM*,/,/
Cc1cc(NC(=O)c2ccccc2Cl)no1,7%,-17,-7%
Nc1[nH]c(=S)[nH]c(=O)c1-c1ccccc1,?,-1,25µM*
COc1cc(NS(=O)(=O)c2ccc(NC(C)=O)cc2)nc(OC)n1,?,0,2%
Cc1cc(C(C#N)c2ccccc2)n2ncnc2n1 (stereo not given),?,21,-7%
CCc1nn2c(=O)c(S(=O)(=O)Nc3ccc(Br)cc3F)c(C)nc2s1,/,9,/
COc1nccnc1NS(=O)(=O)c1ccc(NC(=S)NC(=O)c2ccccc2F)cc1,?,/,-8%
Cc1ccc(OCC(=O)NCc2cccs2)c([N+](=O)[O-])n1,-5%,/,/
COc1ccc(-c2nc(NC(=O)c3cc(C(C)(C)C)nn3C)sc2C)cc1,?,21,?
Cc1[nH]c2ccccc2c1C1(O)C(=O)N(C(C)C)c2ccccc21 (stereo not given),?,-1,-2%
O=C1CC(c2ccccc2Cl)=NN(c2ncnc3ccccc23)C1=O,0.63µM*,/,/
CCCCCC[C@@H](O)C/C=C\CCCCCCCC(=O)O,-1%,/,-11%
Cc1ccc(NC(=O)CN2C(=O)C3CCCCN3C(=O)c3ccccc32)cc1 (stereo not given),?,1,-10%
CC(C)CCNC(=O)C(=O)Nc1ccccc1,4%,/,/
Cc1cc(C)c(C(CC(=O)c2cccs2)C(C#N)C#N)c(C)c1 (stereo not given),3%,/,-16%
CCn1c(N)c(C(=O)NCCOC)sc1=S,25µM*,3,?
CCc1ccc(C2CC(=O)c3c([nH]c(C(=O)OC4CCCC4)c3C)C2)cc1 (stereo not given),/,7,/
N=c1sccn1CC(=O)Nc1ccc(Cl)cc1[N+](=O)[O-],28µM*,/,/
Cc1cccc(Nc2ncc(NC(=O)c3cccc(F)c3)c(Nc3cccc(C)c3)n2)c1,/,-3,/
Cc1nc(C)c(/C(O)=C/c2nc3ccc([N+](=O)[O-])cc3oc2=O)o1,0.4µM*,/,/
Cc1noc(C)c1C(=O)N1CCC2(CCN(Cc3cc(C(F)(F)F)cc(C(F)(F)F)c3)CC2)CC1,6%,/,-9%
Nc1cccnc1Sc1cc(Cl)c(Cl)cc1Cl,?,0,-16%
COC(=O)CSC1=NS(=O)(=O)c2ccccc21,-6%,-3,22µM*
NNC(=O)c1cc(Cl)ccc1Cl,?,/,-2%
SMILES,ALDH1A1 inh,IMPase inh,HPGD inh
CN(C(=O)COC(=O)c1ccc(Cl)cc1N)C1CCS(=O)(=O)C1 (stereo not given),?,-3,?
Cn1c(SCC(=O)NCCc2ccccc2)nnc1-c1ccco1,14%,2,-10%
O=C1OC(O)C(C(Cl)Cl)=C1Cl (stereo not given),20µM*,/,-8%
CC(=O)N1N=C(c2ccco2)CC1c1cccs1 (stereo not given),3.5µM*,-7[1.84 µM],-15%
N/C(=N\NC(=O)c1sccc1OCc1ccc(Cl)cc1Cl)c1ccccn1,-1%,/,/
Cn1c(=O)c2c(ncn2CC(=O)N/N=C/c2c[nH]c3ccccc23)n(C)c1=O,5%,/,/
O=C(CCCOc1ccc(Cl)cc1)NCC1CCCO1 (stereo not given),?,-2,14µM*
O=C(CCc1nc(-c2ccccc2F)no1)NC1CCCCCC1,-11%,-6,28µM*
C#CCOCCOCCOCCNc1nc(N2CCN(C(=O)C([C@@H](C)CC)n3cc(C(N)Cc4ccc(O)cc4)nn3)CC2)nc(N2CCN(C(=O)[C@H](CCC(=O)O)n3cc(C(N)CO)nn3)CC2)n1 (stereo not given in full),7%,/,/
CCOC(=O)c1sc(NC(=O)CCN2CCCCCC2)c(C(=O)OCC)c1C,2.5µM*,/,/
CC(=O)c1cccc(NC(=O)Cc2coc3cc4c(cc23)CCC4)c1,-9%,/,-19%
CCN(CC)S(=O)(=O)c1ccc(Cl)c(C(=O)Nc2ccc(Cl)cc2[N+](=O)[O-])c1,?,/,-2%
Cc1cc(C)nc(/N=c2/ssnc2Cl)c1,4µM*,16,13µM*
O=C(COc1ccc(C(=O)c2ccccc2)cc1)NCc1ccc(F)cc1,?,7,-24%
O=C(Nc1ccc2c(c1)OCCO2)C1CCN(S(=O)(=O)c2ccccc2)CC1,-5%,/,/
COc1ccc(S(=O)(=O)N(C)C)cc1NS(=O)(=O)c1ccc(F)c(F)c1F,-8%,/,-7%
CCOC(=O)CC1C(=O)NCCN1C1CCCC1 (stereo not given),3%,/,/
O=[N+]([O-])c1ccc(/C=N/NC(=S)Nc2ccccc2)o1,2%,9,25µM*
CC(C)(C)NC(=O)C(c1cccnc1)N(C(=O)c1csnn1)c1ccccc1 (stereo not given),10%,/,/
O=C(O)c1ccc2c(c1)C(=O)/C(=C/c1ccccc1)C2=O,-15%,/,13µM*
CN(C)CCNc1nc2c(c(=O)[nH]c(=O)n2C)n1CC(O)COc1ccc(Cl)cc1Cl (stereo not given),?,2,22µM*
COc1ccc(-c2cc(N)n(S(=O)(=O)c3c(F)c(F)c(F)c(F)c3F)n2)cc1OC,32µM*,1,-21%
CNc1nc(N/N=C/c2cc3c(cc2[N+](=O)[O-])OCO3)nc(Nc2ccccc2)n1,3%,/,/
O=C(Nc1ccccc1Br)C1CCN(C(=O)Cc2ccccc2)CC1,-4%,/,-22%
COCC(=O)N1CCC[C@@]2(CCN(c3ncccn3)C2)C1,-7%,/,-16%
SMILES,ALDH1A1 inh,IMPase inh,HPGD inh
CN(C)CCCN(C(=O)c1ccc2c(c1)CCCC2)c1nc2ccc(Cl)cc2s1,14µM*,-8,-17%
CCOC(=O)CCS(=O)(=O)c1nc(-c2ccccc2)cc(C(F)(F)F)n1,-19%,0,16µM*
CC(C)NC(=O)N1CC[C@@]2(CCCN(C(=O)c3ccncc3)C2)C1,2%,/,-8%
Fc1ccccc1-c1n[nH]c(=S)n1CC1CCCO1 (stereo not given),3%,/,/
Cc1cc(C)c(Nc2ncnc(N)n2)c(C)c1,11%,/,/
Cn1c(-c2cc(Br)ccc2O)n[nH]c1=S,3%,2,14µM*

# Bioassay records (PubChem)
